{"source": "PubChem BioAssay (NCATS)", "note": "Results filed as inconclusive are left out. Active and inactive are the calls of the source. Calls follow the shape of the dose curve; as a rule, active = well fitted cell-killing curve with a large enough effect; inconclusive = small, poorly fitted or top-dose-only effect, or effect the other way; inactive = no such curve, though single readings can be large or run the other way."}
{"assay": "Viability qHTS for spleen associated tyrosine kinase inhibitor (SYKi) naive MV4-11 cells (AID 1963823); also: nearly all actives have a fitted effect of over 40% in size; also: potency is read from the fitted curve at half-maximal effect", "details": "MV4-11 AML viability, CellTiter-Glo luminescence, 72 h; series mostly up to 45 µM; viability (% of control): at the top concentration", "method_in_brief": "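qHTS, SYK inhibitor-naive MV4-11; 500 cells/well; 72 hr compound exposure, 37 C; CellTiter-Glo added, 10 min RT; luminescence read.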"}
{"molecule": "CC(C)C(C)C(O)C1CC23CC(=O)C4(O)C(=C2CCC3C1C)C=CC1(O)CC(O)CCC14C", "note": "(stereo unspecified)", "viability (% of control)": "69.2% [at 17.3 µM] (inactive)"}
{"molecule": "O=C1NC(=O)/C(=C\\c2ccc3nccc(-c4ccncc4)c3c2)S1", "Potency": "0.13 µM (active)"}
{"molecule": "C#CCN(Cc1cc2c(=O)n(C)c(CN3CCN(C)CC3)nc2cc1Cl)c1ccc(C(=O)NCc2cccnc2)cc1", "viability (% of control)": "2.34% (inactive)"}
{"molecule": "COc1c(C)cnc(Cn2cc(C#CCC(C)(C)O)c3c(Cl)nc(N)nc32)c1C", "Potency": "0.0116 µM (active)"}
{"molecule": "CC1(C)[C@@H](O)CC[C@]2(C)[C@H]3CC=C4[C@@H]5C[C@](C)(C(=O)O)CC[C@]5(C)CC[C@@]4(C)[C@]3(C)CC[C@@H]12", "viability (% of control)": "110% (inactive)"}
{"molecule": "Nc1cc(C(F)(F)F)ccc1S", "Potency": "21.1 µM (active)"}
{"molecule": "O=C(NC(NC(=S)Nc1ccc(F)c([N+](=O)[O-])c1)C(Cl)(Cl)Cl)C(c1ccccc1)c1ccccc1", "note": "(stereo unspecified)", "Potency": "3.26 µM (active)"}
{"molecule": "CC1(C)CCC2(C(=O)OC3OCC(O)C(O)C3O)CCC3(C)C(=CCC4C5(C)CC(O)C(OC6OC(COC7OCC(O)C(O)C7O)C(O)C(O)C6O)C(C)(C)C5CCC43C)C2C1", "note": "(stereo unspecified)", "viability (% of control)": "68.8% [at 9.25 µM] (inactive)"}
{"molecule": "O=C(O[C@H]1[C@@H]2C=CO[C@@H](O[C@@H]3O[C@H](CO)[C@@H](O)[C@H](O)[C@H]3O)[C@@H]2[C@@]2(CO)O[C@@H]12)c1ccc(O)cc1", "viability (% of control)": "88% [at 17.3 µM] (inactive)"}
{"molecule": "NC(=O)C1=C(O)[C@@]2(O)C(=O)C3=C(O)c4c(O)cccc4C[C@H]3C[C@H]2CC1=O", "Potency": "3.32 µM (active)"}
{"molecule": "Oc1cccc(Nc2ncnc3sc4c(c23)CCCC4)c1", "Potency": "4.11 µM (active)"}
{"molecule": "CCOc1ccc(-c2cc(NC(=O)c3c(F)cccc3F)c(C(=O)O)s2)cc1", "viability (% of control)": "25.2% (inactive)"}
{"molecule": "C=C1C(=O)O[C@H]2C1CCC(C)=C1C(=O)C=C(C)[C@@]12O", "note": "(stereo partly specified)", "Potency": "7.31 µM (active)"}
{"molecule": "Nc1nc(Cl)nc2c1ncn2C1OC(CO)C(O)C1F", "note": "(stereo unspecified)", "Potency": "0.116 µM (active)"}
{"molecule": "Nc1ncnc2c1nc(Cl)n2C1O[C@H](CO)[C@@H](O)[C@H]1O", "note": "(stereo partly specified)", "Potency": "0.366 µM (active)"}
{"molecule": "CC(C)(O)C1CC=C(C(=O)OCC2OC(Oc3c(O)cc(C(=O)O)cc3O)C(O)C(O)C2O)CC1", "note": "(stereo unspecified)", "viability (% of control)": "92% [at 17.3 µM] (inactive)"}
{"molecule": "COc1cc(/C=C/C(=O)O[C@H]2[C@H](O)[C@@H](CO)O[C@@]2(CO)O[C@H]2O[C@H](COC(=O)c3ccc(O)cc3)[C@@H](O)[C@H](O)[C@H]2O)cc(OC)c1OC", "viability (% of control)": "77% [at 17.3 µM] (inactive)"}
{"molecule": "CN1c2ccccc2C(=O)N2CCC3c4ccccc4NC3C21", "note": "(stereo unspecified)", "Potency": "2.55 µM (active)"}
{"molecule": "CC(C)OC(=O)OCOP(=O)(COC(C)Cn1cnc2c(N)ncnc21)OCOC(=O)OC(C)C", "note": "(stereo unspecified)", "Potency": "2.31 µM (active)"}
{"molecule": "CC1(C)C2CCC(CO[C@@H]3O[C@H](CO[C@@H]4OC[C@](O)(CO)[C@H]4O)[C@@H](O)[C@H](O)[C@H]3O)C1C2", "note": "(stereo partly specified)", "viability (% of control)": "83% [at 17.3 µM] (inactive)"}
{"molecule": "CC1=C(C)C(=O)OC(C(C)C2CCC3C4C5OC5C5(O)CC(OC6OC(CO)C(OC7OC(C)C(O)C(O)C7O)C(O)C6O)CC(O)C5(C)C4CCC23C)C1", "note": "(stereo unspecified)", "viability (% of control)": "78.5% [at 17.3 µM] (inactive)"}
{"molecule": "CSCC[C@H](NC(=O)[C@H](CCSC)NC(=O)CNC(=O)[C@H](Cc1ccc(O)cc1)NC(=O)[C@H](Cc1ccccc1)NC(=O)[C@H](CCCN=C(N)N)NC(=O)[C@H](CC(=O)O)NC(=O)[C@@H]1CCCN1C(=O)[C@H](CC(=O)O)NC(=O)[C@@H]1CCCN1C(=O)[C@@H]1CCCN1C(=O)[C@@H](N)CC(=O)O)C(N)=O", "viability (% of control)": "89.4% [at 17.3 µM] (inactive)"}
{"assay": "Viability qHTS for spleen associated tyrosine kinase inhibitor (SYKi) drug resistant MV4-11 cells (AID 1963824); also: nearly all actives have a fitted effect of over 35% in size", "details": "SYKi-resistant MV4-11 viability, CellTiter-Glo, 72 h; series mostly up to 45 µM; viability, % of control: at the top concentration", "method_in_brief": "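CellTiter-Glo luminescence, read 10 min after reagent addition, reports viability after a 72 hr compound exposure. Cells are an MV4-11 line made resistant to SYK inhibition, seeded at 500 per well onto compound-containing plates.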"}
{"molecule": "CC1(C)CC[C@]2(C(=O)O)CC[C@]3(C)C(=CCC4[C@@]5(C)CC[C@H](O[C@@H]6O[C@H](C(=O)O)[C@@H](O)[C@H](O[C@@H]7O[C@H](CO)[C@H](O)[C@H](O)[C@H]7O)[C@H]6O[C@@H]6O[C@H](CO)[C@@H](O)[C@H](O)[C@H]6O)C(C)(C)C5CC[C@]43C)[C@@H]2C1", "note": "(stereo partly specified)", "viability, % of control": "75.1% [at 4.97 µM] (inactive)"}
{"molecule": "CC(/C=C/C1(O)C(C)CC(O)CC1(C)C)OC1OC(CO)C(O)C(O)C1O", "note": "(stereo unspecified)", "viability, % of control": "98.6% (inactive)"}
{"molecule": "CC(C)(O)c1ccc2c(c1)C(=O)CC1[C@](C)(CO)CCC[C@]21C", "note": "(stereo partly specified)", "viability, % of control": "71.4% (inactive)"}
{"molecule": "CC1(C)CCC2(C(=O)OC3OC(CO)C(O)C(O)C3O)CCC3(C)C(=CCC4C5(C)CCC(OC6OC(C(=O)O)C(OC7OC(CO)C(O)C(O)C7O)C(OC7OC(CO)C(O)C(O)C7O)C6O)C(C)(C)C5CCC43C)C2C1", "note": "(stereo unspecified)", "viability, % of control": "109% [at 9.25 µM] (inactive)"}
{"molecule": "CC(C)(O)/C=C1/C(=O)C(C)(C)C(=O)C(C)(C)C1(O)O[C@@H]1O[C@H](COC(=O)c2cc(O)c(O)c(O)c2)[C@@H](O)[C@H](O)[C@H]1O", "note": "(stereo partly specified)", "viability, % of control": "69.3% [at 17.3 µM] (inactive)"}
{"molecule": "C/C=C(\\C)C(=O)OCC1OC(OC2OC(COC(=O)/C(C)=C/C)C(OC3OC(CO)C(OC(=O)/C(C)=C/C)C(OC(=O)/C(C)=C/C)C3O)C(O)C2O)C(O)C(O)C1OC1OC(CO)C(OC(=O)/C(C)=C/C)C(OC(=O)/C(C)=C/C)C1O", "note": "(stereo unspecified)", "viability, % of control": "58.7% [at 9.25 µM] (inactive)"}
{"molecule": "CC(C)(OC1OC(CO)C(O)C(O)C1O)C1CCC(O)(CO)C2CC(O)C(C)(O)C2C1", "note": "(stereo unspecified)", "viability, % of control": "101% [at 17.3 µM] (inactive)"}
{"molecule": "COc1ccc(CN2C(=O)C(=O)c3cc(S(=O)(=O)N4CCC[C@H]4COc4cccnc4)ccc32)cc1", "viability, % of control": "108% (inactive)"}
{"molecule": "CC(CC(C)O[C@@H]1O[C@H](CO)[C@@H](O)[C@H](O)[C@H]1O)OC(=O)/C=C/c1ccc(O)cc1", "note": "(stereo partly specified)", "viability, % of control": "87.1% [at 17.3 µM] (inactive)"}
